According to PubChem BioAssay (NCI):
Compounds without any hit were thinned out: in the full panel of roughly 79,000, 15% have a hit. No stated cut-off is given here; in the data, active means growth inhibition above about 70%; inactive means the rest.

How the values were obtained:
[1] = NCI Yeast Anticancer Drug Screen. Data for the rad50 strain (AID 155);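 further: 0% = growth of vehicle-only cultures of the same strain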; conditions: S. cerevisiae rad50 strain growth inhibition; at 50.0 µM; active compounds read high
How it was run: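 Inhibition values express reduced yeast growth in compound-treated cultures relative to vehicle-treated controls.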

[2] = NCI Yeast Anticancer Drug Screen. Data for the mec2-1 strain (AID 157); conditions: S. cerevisiae mec2-1 strain, at 50.0 µM, active compounds read high
How it was run: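 Readout is yeast growth inhibition, normalised to vehicle-treated controls, in the mec2-1 strain exposed to compound.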

[3] = NCI Yeast Anticancer Drug Screen. Data for the sgs1 mgt1 strain (AID 161);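 further: 0% = growth of cultures given vehicle only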; conditions: S. cerevisiae sgs1 mgt1 strain, at 50.0 µM, active compounds read high
How it was run: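 This yeast growth screen uses a strain with defined DNA-repair lesions; compound-treated growth is compared with vehicle-treated growth.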

[4] = NCI Yeast Anticancer Drug Screen. Data for the cln2 rad14 strain (AID 165);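 further: 0% = growth equal to vehicle treated cultures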; conditions: S. cerevisiae cln2 rad14 strain, at 50.0 µM, active compounds read high
How it was run: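 Relative to vehicle controls, growth inhibition of compound-treated cln2 rad14 yeast was recorded.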

[5] = NCI Yeast Anticancer Drug Screen. Data for the bub3 strain (AID 167); conditions: S. cerevisiae bub3 mutant strain, at 50.0 µM, active compounds read high
How it was run: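 Steps: expose the mutant yeast strain to compound; grow alongside vehicle-treated cultures; measure growth; express inhibition against the vehicle cultures.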

[6] = NCI Yeast Anticancer Drug Screen. Data for the mlh1 rad18 strain (AID 175); conditions: S. cerevisiae mlh1 rad18 strain growth inhibition; at 50.0 µM; active compounds read high
How it was run: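 Test agents were incubated with a yeast strain of defined genotype (DNA damage repair defect). Inhibition of growth was derived by comparison with vehicle-exposed cultures.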

Measured: growth inhibition

O=C(/C=C/c1ccccc1)c1ccc(O)cc1O
inactive: [1] -27.3% | [2] -13.2% | [3] 14.8% | [4] -27.1% | [5] 1.65% | [6] 2.1%

O=C1CN(c2cccc(C(F)(F)F)c2)C(=O)CN1/N=C/c1ccc(O)c(O)c1
inactive: [1] 3.4% | [2] -0.1% | [3] -5.3% | [4] -2.3% | [5] 2.4% | [6] 27.6%

Cc1cc(CSCCc2nc3ccccc3[nH]2)c(O)c(CSCCc2nc3ccccc3[nH]2)c1
inactive: [1] 15.1% | [2] 3.8% | [3] 5.55% | [4] -42% | [5] -6.65% | [6] 14.4%

CC[N+](C)(CC)CCOC(=O)C(c1ccccc1)C(O)C1CCCC1 (centres undefined)
inactive: [1] -6.85% | [2] 3.45% | [3] -0.2% | [4] -6.2% | [5] 20.9% | [6] -8.15%

O=c1[nH]c(=O)n(COCc2ccccc2)c2ccccc12
inactive: [1] 5.1% | [2] -12.2% | [3] 65.2% | [4] 12.7% | [5] 37.7% | [6] -18.4%

CC(C)(c1ccccc1)C(C)(C)c1nc(-c2ccccc2)cc(-c2ccccc2)n1
inactive: [1] -23.4% | [2] 4.95% | [3] -4.65% | [4] -95% | [5] -0.95% | [6] -11.8%

CCOc1c(N=Nc2ccccc2OC)c(-c2ccccc2)nn1C(=S)S
inactive: [1] 33.4% | [2] 42% | [3] 24.8% | [4] 5.75% | [5] 66.7% | [6] 18.9%

COc1ccccc1NC(=O)c1nc2ccc([N+](=O)[O-])cc2nc1C
inactive: [1] 21.4% | [2] 19.1% | [3] 1.65% | [4] 15.4% | [5] 33.9% | [6] 20.4%

CCOc1ccc(N=C(NC(=O)c2ccccc2)SC)cc1
inactive: [1] -5.9% | [2] -0.7% | [3] -0.15% | [4] 23.3% | [5] 10.1% | [6] 0.65%

COC(=O)c1cc(-c2cccnc2)[nH]c(=O)c1C#N
inactive: [1] -5.4% | [2] -36.6% | [3] -39.9% | [4] -15.7% | [5] -9.7% | [6] -14.2%

Cc1ccc(CO)c(O)c1
inactive: [1] 8.65% | [2] -7.25% | [3] -5.55% | [4] 6.4% | [5] 3.75% | [6] 2.15%

CC(C)C(CNC(=S)Nc1ccccc1)(c1ccccc1)c1ccccc1
inactive: [1] 6.9% | [2] 13.1% | [3] 5.25% | [4] 1.85% | [5] 8.95% | [6] 12.8%

CC(=O)OC(C)C(C)Br (centres undefined)
inactive: [1] 9.75% | [2] 4.4% | [3] -9.35% | [4] -25.1% | [5] -13% | [6] 4.9%

Cc1cc2ccccc2c[n+]1CC(=O)CC([O-])(C(F)(F)F)C(F)(F)F
inactive: [1] 2.85% | [2] 3.25% | [3] -5.65% | [4] 4.1% | [5] 16.4% | [6] -14.9%

CSc1ccccc1C1CCCCCC1O (centres undefined)
inactive: [1] 11% | [2] 12.8% | [3] 5.65% | [4] 12.8% | [5] -30.6% | [6] 10.1%

C[S+](C)c1ccc(Cl)cc1
inactive: [1] -1.45% | [2] -6.65% | [3] -21.2% | [4] 17.9% | [5] 11.3% | [6] 8.25%

OC(c1ccccc1)(C(F)(F)F)C(F)(F)F
inactive: [1] 3% | [2] 5.85% | [3] 6.1% | [4] 14.3% | [5] 9.9% | [6] 8.75%

CSc1c(C#N)c(N)n2c1C(=O)N(c1ccccc1)C2=S
inactive: [1] -52.7% | [2] 25.6% | [3] -26.9% | [4] 20.1% | [5] 26.1% | [6] -4.8%

FC(F)(F)c1cccc(N=Cc2ccc(C=Nc3cccc(C(F)(F)F)c3)cc2)c1
inactive: [1] 10.4% | [2] -9.2% | [3] 13.3% | [4] 7.6% | [5] -9% | [6] 1.35%
